# The supplement of paper PMC7858590
# “And” between values parts separate entries of the source, which are not always exact repeats. Equal values may be shown once.
# Test system: human monocyte-derived macrophages (polarized)
# Assay: cell shape (eccentricity) Z-score vs DMSO control; higher = more elongated, M2-like morphology
# Conditions: 5 µM; 24 h; macrophage state: M1-polarized (IFNg + TNFa), cytokines present during treatment
# Experimental: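 Primary-screen hits were rescreened on polarized hMDMs with the differentiating cytokines (IL-4 + IL-13 or IFNg + TNFa) kept in the medium during treatment with compound at 5 uM for 24 h. The eccentricity Z-score vs DMSO wells is averaged over experiments.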
row,SMILES,cell shape (Z-score)
1,Nc1nc(Nc2ccccc2)nc2c1ncn2C1OC(CO)C(O)C1O (stereo unspecified),2.02
2,COc1cc(C(=O)N2CCC(N3CCN(C)CC3)CC2)ccc1Nc1ncc2c(n1)N(C)c1ccccc1C(=O)N2C,-5.99
3,O=C(O)C[C@H](O)C[C@H](O)/C=C/c1c(C2CC2)nc2ccccc2c1-c1ccc(F)cc1,5.72
4,C[C@@]1(C(=O)Nc2ccc(F)nc2)CCCN1c1nc(Nc2cc(C3CC3)n[nH]2)c2cccn2n1,5.79
5,CCC[C@H](N[C@@H](C)C(=O)N1[C@H](C(=O)O)C[C@@H]2CCCC[C@@H]21)C(=O)OCC,-1.48
6,CC1(C)CCC(C)(C)c2cc(C(=O)Nc3ccc(C(=O)O)cc3)ccc21,-9.74
7,CCN(CC)C(=S)SSC(=S)N(CC)CC,-3.98
8,COC(=O)C(CCCN=C(N)N)NC(=O)CCCc1c(-c2ccccc2)[nH]c2c(F)cc(F)cc12 (stereo unspecified),0.683
9,O=c1cc(-c2ccc(O)cc2)oc2cc(O)cc(O)c12,0.0357
10,c1ccc(-c2nnc(N3CCOCC3)nc2-c2ccccc2)cc1,-1.34
11,Cn1c2ccccc2c2c3c(c4c5ccccc5n(CCC#N)c4c21)CNC3=O,4.83
12,Cc1onc(-c2ccccc2Cl)c1C(=O)N[C@@H]1C(=O)N2[C@@H]1SC(C)(C)[C@@H]2C(=O)O,-5.49
13,Cn1c([N+](=O)[O-])cnc1COC(N)=O,-4.21
14,CNC(=O)c1cc(Oc2ccc(NC(=O)Nc3ccc(Cl)c(C(F)(F)F)c3)cc2)ccn1,14
15,Cc1ccc(C(=O)Nc2ccc(S(=O)(=O)O)c3cc(S(=O)(=O)O)cc(S(=O)(=O)O)c23)cc1NC(=O)c1cccc(NC(=O)Nc2cccc(C(=O)Nc3cc(C(=O)Nc4ccc(S(=O)(=O)O)c5cc(S(=O)(=O)O)cc(S(=O)(=O)O)c45)ccc3C)c2)c1,6.07
16,O=C(O)c1ccc2c(c1)nc(Nc1cccc(Cl)c1)c1ccncc12,9.47
17,CC[C@@H]1C(=O)N(C)c2cnc(Nc3ccc(C(=O)NC4CCN(C)CC4)cc3OC)nc2N1C1CCCC1,-1.93
18,O=C(NCCN1CCCCC1)c1ccc(I)cc1,6.46
19,Cc1cc(Nc2nc(N[C@@H](C)c3ncc(F)cn3)ncc2Cl)[nH]n1,10.1
20,CCCC(=O)Nc1ncnc2c1ncn2[C@@H]1O[C@@H]2COP(=O)(O)O[C@H]2[C@H]1OC(=O)CCC,0.117
21,C[C@@H](N)[C@H]1CC[C@H](C(=O)Nc2ccncc2)CC1,5.7
22,CC(C)n1cnc2c(NCc3ccccc3)nc(NCCO)nc21,0.237
23,COc1ccc(OC)c(-c2nnc3n2N=C(c2ccc(OC)c(OC)c2)CS3)c1,13.8
24,NC(=O)Nc1sc(-c2ccc(F)cc2)cc1C(N)=O,7.48
25,Nc1nc2c(ncn2COCCO)c(=O)[nH]1,-5.79

# Same assay, conditions: 5 µM; 24 h; macrophage state: M2-polarized (IL-4 + IL-13), cytokines present during treatment
row,SMILES,cell shape (Z-score)
1,Oc1ccc(/C=C/c2cc(O)cc(O)c2)cc1,-0.6
2,CC(=O)Cc1cc(=O)c2c(C)cc(O)c(C3OC(CO)C(O)C(O)C3O)c2o1 (stereo unspecified),-1.16
3,CC(=O)O[C@@H]1C[C@H]2C(C)(C)C(=O)CC[C@]2(C)[C@H]2CC[C@@]3(C)[C@H](c4ccoc4)OC(=O)[C@H]4O[C@]43[C@@]21C,-5.73
4,c1ccc2cc(C3=NCCN3)ncc2c1,0.271
5,C[C@@H]1O[C@@H](O[C@@H]2[C@@H](O)[C@H](OC(=O)[C@]34CCC(C)(C)CC3C3=CCC5[C@@]6(C)CC[C@H](OC7OC(CO)C(OC8OCC(O)C(O)C8O)C(O)C7O)C(C)(C)C6CC[C@@]5(C)[C@]3(C)CC4O)O[C@H]2CO)[C@H](O)[C@H](O)[C@H]1O[C@H]1OC[C@](O)(CO)[C@H]1O (stereo partly specified),-4.86
6,Cc1cc(NS(=O)(=O)c2ccc(N)cc2)no1,-9.54
7,Cc1oc(=O)oc1CN1CCN(c2cc3c(cc2F)c(=O)c(C(=O)O)c2n3C(C)S2)CC1 (stereo unspecified),-6.14
8,Cc1ccc(O)c(N=Nc2ccccc2)n1,-1.32
9,OCCN(CCO)c1nc(N2CCCCC2)c2nc(N(CCO)CCO)nc(N3CCCCC3)c2n1,0.465
10,OCc1ccc(-c2ccc(-c3ccc(CO)s3)o2)s1,-20.9
11,N=C(NCCCCCCNC(=N)NC(=N)Nc1ccc(Cl)cc1)NC(=N)Nc1ccc(Cl)cc1,-10.6 and -7.15
